From PubChem
This excerpt belongs to a sample that is enriched for hits.
Dicer inh – inhibitors of Dicer pre-microRNA processing, primary screen, biochemical, cat-ELCCA, chemiluminescence | 47,000 compounds, 6% hits | Endoribonuclease Dicer (Homo sapiens), Q9UPY3 | z-score at 25 µM | cat-ELCCA pre-miR-21 Dicer processing; active compounds read high | AID 1347074, 2019; in the data active = z-score above about 3, passing the limit was not always enough;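 also: higher signal means more uncleaved substrate so more Dicer inhibition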
Target sequence (Q9UPY3 whole entry, looked up): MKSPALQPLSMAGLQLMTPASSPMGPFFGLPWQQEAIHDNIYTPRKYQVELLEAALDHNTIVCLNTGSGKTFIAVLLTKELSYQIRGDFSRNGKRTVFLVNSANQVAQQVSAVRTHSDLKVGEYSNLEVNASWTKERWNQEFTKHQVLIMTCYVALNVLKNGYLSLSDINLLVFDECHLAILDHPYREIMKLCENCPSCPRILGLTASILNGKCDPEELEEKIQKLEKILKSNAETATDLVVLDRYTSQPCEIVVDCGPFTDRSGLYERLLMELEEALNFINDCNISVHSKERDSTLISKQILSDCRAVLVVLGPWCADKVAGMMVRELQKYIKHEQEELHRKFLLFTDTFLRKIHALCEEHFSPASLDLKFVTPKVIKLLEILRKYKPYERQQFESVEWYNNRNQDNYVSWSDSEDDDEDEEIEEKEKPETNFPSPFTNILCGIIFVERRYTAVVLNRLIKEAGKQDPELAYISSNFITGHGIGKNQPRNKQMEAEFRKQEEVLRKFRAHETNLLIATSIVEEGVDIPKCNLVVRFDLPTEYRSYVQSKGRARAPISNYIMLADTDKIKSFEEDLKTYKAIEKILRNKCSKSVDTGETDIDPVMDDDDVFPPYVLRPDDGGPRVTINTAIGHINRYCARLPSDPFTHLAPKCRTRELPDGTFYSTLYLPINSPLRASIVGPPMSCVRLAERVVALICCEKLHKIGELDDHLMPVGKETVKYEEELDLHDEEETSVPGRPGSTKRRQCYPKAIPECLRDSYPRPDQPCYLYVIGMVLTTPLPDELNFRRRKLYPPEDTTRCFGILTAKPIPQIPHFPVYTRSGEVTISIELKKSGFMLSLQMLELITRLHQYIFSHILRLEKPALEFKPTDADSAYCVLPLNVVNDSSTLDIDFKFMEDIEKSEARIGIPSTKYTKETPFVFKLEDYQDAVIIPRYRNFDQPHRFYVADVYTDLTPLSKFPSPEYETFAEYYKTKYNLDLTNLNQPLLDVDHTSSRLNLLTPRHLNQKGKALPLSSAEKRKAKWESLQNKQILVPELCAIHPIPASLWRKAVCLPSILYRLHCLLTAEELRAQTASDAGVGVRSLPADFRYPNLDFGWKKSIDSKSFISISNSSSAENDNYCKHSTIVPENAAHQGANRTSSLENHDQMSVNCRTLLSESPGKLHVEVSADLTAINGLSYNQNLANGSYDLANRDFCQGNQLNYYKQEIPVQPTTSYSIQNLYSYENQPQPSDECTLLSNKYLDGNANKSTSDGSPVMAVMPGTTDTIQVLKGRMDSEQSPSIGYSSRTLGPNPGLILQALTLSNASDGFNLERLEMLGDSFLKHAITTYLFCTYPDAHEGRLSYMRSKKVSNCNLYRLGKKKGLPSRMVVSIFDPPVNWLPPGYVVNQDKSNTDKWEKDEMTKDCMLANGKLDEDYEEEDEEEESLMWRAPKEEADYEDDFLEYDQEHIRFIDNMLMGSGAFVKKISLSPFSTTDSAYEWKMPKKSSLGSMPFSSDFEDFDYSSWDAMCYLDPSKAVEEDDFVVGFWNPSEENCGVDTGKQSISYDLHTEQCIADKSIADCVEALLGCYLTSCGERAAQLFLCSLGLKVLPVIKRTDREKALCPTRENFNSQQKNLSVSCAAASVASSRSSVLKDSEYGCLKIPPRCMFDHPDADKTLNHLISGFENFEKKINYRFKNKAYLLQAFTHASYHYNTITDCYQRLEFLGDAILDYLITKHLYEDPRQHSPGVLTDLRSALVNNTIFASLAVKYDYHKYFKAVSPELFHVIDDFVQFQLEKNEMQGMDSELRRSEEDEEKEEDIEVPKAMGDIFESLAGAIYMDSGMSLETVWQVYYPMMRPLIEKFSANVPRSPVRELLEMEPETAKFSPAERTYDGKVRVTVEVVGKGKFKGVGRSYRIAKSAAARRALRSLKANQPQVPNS
Each line names hits and unclear results; the compound was inactive in the other large screens.

COc1cc(C(=O)NNC(=O)c2ccco2)c(-n2c(C)ccc2C)cc1OC	none
CCc1ccc(C2C3=C(Nc4c2c(=O)[nH]c(=O)n4C)c2ccccc2C3=O)cc1 (centres undefined)	none
CCc1ccc(C(=O)CCC(=O)O)cc1	none
CS(=O)(=NS(=O)(=O)c1ccc(Cl)cc1)c1ccccc1 (centres undefined)	none
Cc1nn2c3c(cnc2c1-c1ccccc1)C(=O)CC(c1ccc(Cl)cc1)C3 (centres undefined)	none
O=C(NCc1sccc1CSc1ccc(Cl)cc1)Nc1ccccc1F	none
O=C(Cc1ccccc1)c1ccc(O)cc1	none
COC(=O)C1=C(C)NC2=C(C(=O)CC(c3cccs3)C2)C1c1ccsc1 (centres undefined)	none
Cc1cc(C)c2nc(Nc3nc(O)cc(=O)[nH]3)nc(C)c2c1	Dicer inh 5.25
CCc1c(O)nc(SCCN(CC)CC)[nH]c1=O	none
COc1ccccc1-c1nnc2ccc3ccccc3n12	Dicer inh 3.03
CCC(CC)C(=O)Nc1c2c(nn1-c1ccc(Cl)cc1)CSC2	none
COCCn1c2c(c(=O)[nH]c1=O)C(c1cccc3ccccc13)C1=C(N2)c2ccccc2C1=O (centres undefined)	none
CN(CCc1ccccn1)Cc1cccc(F)c1	Dicer inh 3.47
Cc1cccc(N=Nc2c(O)ccc3ccccc23)c1	none
Cc1ccc(N=C(C#N)C2=C(O)c3ccccc3C2=O)cc1F	none
CCCCc1c(C)nc2c(OC)cccc2c1SCCC(=O)O	Dicer inh 3.5
Cc1nn(-c2ccccc2)c2nc(-c3ccco3)cc(C(F)(F)F)c12	none
OC[C@H]1O[C@@H](Oc2ccc(O)cc2)[C@H](O)[C@@H](O)[C@@H]1O	none
CCOC(=O)CSc1nc2sc3c(c2c(=O)n1-c1ccc(OC)cc1)CC(C)(C)OC3	none
COC(=O)C1=C(C)N=c2s/c(=C/c3ccc(Cl)cc3)c(=O)n2C1c1ccc(OC)cc1 (centres undefined)	Dicer inh 4.6
Cc1cc(C)nc(SCC(=O)c2cccs2)n1	none
CCCCn1c(NCc2ccccn2)nc2ccccc21	none
COc1ccc(S(=O)(=O)NCCSc2nnnn2-c2ccccc2)cc1OC	none
O=C(CCCSc1nc(-c2ccco2)cc(C(F)(F)F)n1)NCC1CCCO1 (centres undefined)	none
CCCNC(=O)Nc1n[nH]c(Nc2ccc(Cl)cc2)n1	none
COc1ccccc1OCCSc1nnc2[nH]c(=O)cc(N)n12	none
FC(F)(F)c1ccc(-c2n[nH]c(=S)o2)cc1	none
Cc1cc(Cl)ccc1N=C(C#N)C1=C(O)c2ccccc2C1=O	Dicer inh 4.78
Nc1nc(N2CCCC2)ncc1S(=O)(=O)c1ccc(Cl)cc1	none
CCCS(=O)(=O)N1CCN(C2CCN(C(=O)OCC)CC2)CC1	none
CCCN(CCC)C(=S)NC1CC2C=CC1C2 (centres undefined)	none
Nc1ccc(O)c2c1C(=O)c1c(N)ccc(O)c1C2=O	Dicer inh 3.2
COCCN(CCOC)Cc1c(C)[nH]c2c(C)c(C)ccc2c1=O	none
Cn1c(SCc2ccc(Cl)c(Cl)c2)n[nH]c1=S	none
C=CCN1C(=O)C2(/C(=C(/O)c3ccc(F)cc3)C(=O)C(=O)N2CCCN(C)C)c2ccccc21 (centres undefined)	none
Clc1cccc(Cl)c1CSc1cccs1	none
CCCOc1cccc(C2c3c(oc4cc(C)c(C)cc4c3=O)C(=O)N2c2nccs2)c1 (centres undefined)	none
Clc1ccc(-c2nnc3ccc4ccccc4n23)cc1	none
CCOC(=O)C1CCN(S(=O)(=O)c2ccc(Br)cc2)CC1	none
Cn1nccc1NC(=O)Nc1cc(Cl)cc(Cl)c1	none
O=C(CSc1nc2ccccc2nc1SCC(=O)N1CCOCC1)N1CCOCC1	none
Brc1cccc(CN2CCN(Cc3ccncc3)CC2)c1	none
O=C(CCc1ccc(O)cc1)NNC(=S)Nc1ccc(F)cc1	none
NC(N)=NC(N)=Nc1ccccc1	none
CCN(CC)CCn1c(NCc2ccccn2)nc2ccccc21	none
COc1ccc(C2(CNS(=O)(=O)c3ccccc3)CCCC2)cc1OC	Dicer inh 5.94
CC1(C)CC(=O)C2=C(C1)Nc1ccccc1NC2c1coc2ccc(Cl)cc2c1=O (centres undefined)	none
N=C(N)SCc1ccccc1Cl	none
Cc1nn(C)c2ncc(C(=O)N=S(C)(=O)c3ccccc3)c(SC(C)C)c12 (centres undefined)	none
CC(C)(C)NS(=O)(=O)c1cccc2cccnc12	none
